# Screens as filed in PubChem BioAssay.
# ELG1 repair inh – inhibitors of ELG1-dependent DNA repair in HEK293T cells; HEK293T ELG1-luciferase reporter, luminescence, 16 h; DNA damage induced by 5-fluorouridine; Potency, µM (titrated, usually from 46.1 µM), for the others: at the top dose activity change, negative = inhibition, hits mostly inhibitors; 2.3% of 330,000 active; AID 504467; note: potency is the fitted concentration of half-maximal effect; nearly all actives have a fitted effect of over 55% in size
#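 Quantitative HTS, concentration-response format. 2,000 cells/well co-treated with 5-fluorouridine and compound, 16 hr in 5% CO2 at 37 °C; ONE-Glo luminescence read after 30 min.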
# HT1080 IDH1KD tx – kills HT-1080 cells with IDH1 knockdown; HT-1080 IDH1 knockdown viability, ATP luminescence, 48 h; Potency, µM (doses to about 46.1 µM), inactives show at the highest dose activity, negative = toxicity, actives largely listed as cytotoxic; 2% of 360,000 active;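 note: potency is the fitted concentration of half-maximal effect; 0% = DMSO wells and -100% = cell-free medium wells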
#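 Luminescent ATP read-out (CellTiter-Glo, 10 min at room temperature) after 48 h compound exposure at 37 °C gave viability of IDH1-knockdown HT-1080 cells. Activity was normalised to DMSO and cell-free wells, then fitted as concentration-response curves.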
# HT1080-NT tox – kills 2HG-producing HT-1080-NT fibrosarcoma cells; 1.6% of 360,000 active; Potency, µM (doses to about 46.1 µM), without a hit: at the top dose activity, negative = less viability, actives largely listed as cytotoxic; HT-1080-NT fibrosarcoma viability, CellTiter-Glo ATP luminescence, 48 h; AID 686970;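 note: NT is the 2HG producing partner of a matched IDH1 knockdown line; potency is the fitted concentration of half-maximal effect; 0% = DMSO-treated cells and -100% = media-only wells without cells; nearly all actives have a fitted effect of over 55% in size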
#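 HT-1080-NT; 750 cells/well; 5% FBS RPMI; 48 h compound, 37 degrees C; CellTiter-Glo luminescence; curve fitting and curve-class assignment.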
# DT40 TDP1 CPT – DT40-hTDP1 cell growth loss with CPT | chicken DT40 Tdp1-/-;hTDP1 cells + 20 nM CPT, ATP luminescence, 48 h | Potency, µM (highest dose often 46.2 µM), without a hit: at the top dose activity change, negative = growth inhibition, hits mostly inhibitors | 12% of 420,000 active | AID 686979; note: potency is the fitted concentration of half-maximal effect; nearly all actives have a fitted effect of over 55% in size
#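 Cell growth measured by CellTiter-Glo luminescence after a minimum 48 h, 37 C compound exposure with 20 nM CPT in Tdp1-knockout DT40 cells stably expressing hTDP1, seeded 400/well; qHTS titration format.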
# TDP1 cell noCPT – qHTS for Inhibitors of human tyrosyl-DNA phosphodiesterase 1 (TDP1): qHTS in cells in absence of CPT. DT40 Tdp1-/- hTDP1 cells, no CPT, ATP luminescence, 48 h. Potency, µM (doses to about 46.2 µM), for inactives: at the top dose activity change, negative = growth inhibition, actives largely listed as inhibitors. 15% of 420,000 active; note: potency is the fitted concentration of half-maximal effect; nearly all actives have a fitted effect of over 55% in size
#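 Seeded 400 DT40-hTDP1 cells/well (vehicle DMSO, no 20 nM CPT); pinned compounds; ≥48 hr at 37 °C; CellTiter-Glo luminescence as viability measure.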
# IL1B secr inh – blocks inflammasome-driven IL-1 beta release; 4.7% of 360,000 active; THP-1 LPS/ATP IL-1B secretion, AlphaLISA, 16 h; stronger effect = lower value; activity change, % at 57.5 µM; in the data active = activity change below about -50%; inconclusive = mostly about -30% to -49%
#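 Secreted IL-1B measured by AlphaLISA bead assay after 16 h compound exposure of THP-1 cells; compounds (final up to 57.5 uM) added 1 h before LPS (250 ng/mL) and ATP (1.25 mM) stimulation; lower signal means less secretion.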
# Numbers without * were called inactive; ? = inconclusive; · = no result given; [ ] = dose if it differs, or a comment. Compounds with a hit are over-represented: about 19% of the library has one in this group of screens. Unless noted, calls come from the whole dose curve; as a rule, active = well fitted curve in the direction sought with a large enough effect; inconclusive = small, poorly fitted or top-dose-only effect, or another doubt; inactive = no such curve, though single readings can be large; an effect the other way counts as inactive or inconclusive. Unless noted, % is set by controls: 0 for no effect and ±100 for the full control effect.
SMILES,ELG1 repair inh,HT1080 IDH1KD tx,HT1080-NT tox,DT40 TDP1 CPT,TDP1 cell noCPT,IL1B secr inh
COc1ccc(OC)c(Nc2nc(N)nc(CCl)n2)c1,?,16.4µM*,?,11.6µM*,18.4µM*,-101.9*
CC(C)(C)[C@H]1COC(=O)[C@H](NC(=O)OCC2c3ccccc3-c3ccccc32)C/C=C\C[C@@H](CC(=O)N[C@@H](CO)Cc2ccccc2)C(=O)N1,?,0.5%,?,7.31µM*,?,20.9
COc1ccc(NC(=O)CSCc2cc(=O)c3cc(Cl)ccc3[nH]2)cc1,·,·,·,0.6%,-29.0%,·
Cc1c(Cl)cccc1NC(=O)CN1CCN(CCN=CC2=C(O)CC(c3ccccc3)CC2=O)CC1 (stereo unspecified),23.5%,6.6%,-3.8%,4.4%,-9.9%,-14.3
Cc1ccc(C(=O)COC(=O)C(Cc2c[nH]c3ccccc23)NC(=O)c2ccc(C(C)(C)C)cc2)cc1 (stereo unspecified),·,·,·,18.4µM*,23.1µM*,·
CCc1cccc2c1Sc1ccccc1CC2N1CCNCC1 (stereo unspecified),·,?,-17.8%,16.4µM*,16.4µM*,-92.5*
COc1ccc2c(c1)CCc1c(C(=O)NCc3ccc(Cl)cc3)noc1-2,?,12.8%,19.7%,0.3%,-12.4%,30.5
COc1ccc(C(=O)N2CCC3(CC2)CN(c2ccc(-c4ccccc4)cc2)C3)cc1,·,·,·,27.2%,?,·
Nc1c(NCCC2=CCCCC2)c(=O)[nH]c(=O)n1Cc1ccccc1,-4.4%,-7.2%,-7.4%,25.9µM*,6.51µM*,-12.1
CCOc1cc(/C=N/O)ccc1OCc1ccc(F)cc1,26.4%,-2.7%,-10.0%,?,?,0.3
CC(C)(C)c1ccc(C(=O)NC(Cc2c[nH]c3ccccc23)C(=O)OCC(=O)c2ccc(Br)cc2)cc1 (stereo unspecified),·,·,·,-8.4%,?,·
COc1ccc(CC(=O)Nc2nc(-c3cc(OC)ccc3OC)cs2)cc1,?,-10.2%,-19.0%,?,?,-88.4*
C[C@@H]1COC(=O)[C@H](CC(=O)OC(C)(C)C)C/C=C\C[C@@H](CC(=O)N[C@H](CO)Cc2ccccc2)C(=O)N1,3.0%,2.6%,4.6%,-1.5%,-2.5%,22.0
COc1ccc(-n2c(NC(=O)c3ccco3)c(C#N)c3nc4ccccc4nc32)cc1,?,-13.1%,-20.8%,16.4µM*,23.1µM*,4.3
CCN(CC)S(=O)(=O)c1ccc(N2CCOCC2)c(NC(=O)c2cc3ccccc3oc2=O)c1,5.17µM*,-11.3%,-10.3%,?,16.4µM*,-11.3
Cc1cc2c(cc1S(=O)(=O)N(C)CC(=O)Nc1ccc(C#N)cc1)OCC(=O)N2,·,·,·,-1.6%,?,·
COc1ccccc1CN1C(=O)C(=O)c2cccc(C)c21,·,·,·,13µM*,6.51µM*,·
O=C(NC(=S)Nc1ccccc1Cl)c1ccco1,?,-3.2%,-4.5%,1.2%,?,2.9
O=C(CN1CC[n+]2c(-c3ccccc3)csc21)c1ccc(Br)cc1,16.4µM*,-0.3%,20.6µM*,2.91µM*,2.06µM*,-54.1*
COc1cccc(/C(O)=C2/C(=O)C(=O)N(c3cc(C)on3)C2c2cccs2)c1 (stereo unspecified),5.9%,?,?,?,3.66µM*,1.5
O=C(N=C1N=C2C=CC=CN2Cc2ccccc21)c1ccc(S(=O)(=O)N2CCCC2)cc1,?,-14.2%,-1.1%,4.2%,?,-11.5
O=C(Nc1cc(Cl)ccc1Cl)c1cc(S(=O)(=O)N2CCc3ccccc3C2)ccc1F,·,·,·,-22.5%,-29.3%,·
COc1ccc(CCNC(=O)CCc2c(C)nc3cc(-c4ccccc4)nn3c2C)cc1OC,·,·,·,16.4µM*,25.9µM*,·
Cn1c(=O)c2nc(NCc3ccccc3)sc2n(C)c1=O,·,2.5%,3.2%,?,?,19.0
Cc1ccc(Cl)c(NC(=O)COC(=O)c2ccccc2C(=O)c2ccc(Cl)c([N+](=O)[O-])c2)c1Cl,18.4µM*,?,?,-103.5%,10.3µM*,-105.1*
SMILES,ELG1 repair inh,HT1080 IDH1KD tx,HT1080-NT tox,DT40 TDP1 CPT,TDP1 cell noCPT,IL1B secr inh
COc1ccc(NC(=O)CSC2=Nc3ccccc3C3=NC(CCC(=O)NCc4ccco4)C(=O)N23)cc1 (stereo unspecified),·,·,·,11.6µM*,11.6µM*,·
COc1cc2c(cc1OC)CN(C(=O)CCCOc1ccc(Cl)cc1Cl)CC2,?,?,?,16.4µM*,18.4µM*,?
Cc1nn(C)c(C(=O)Nc2c(C)nn(Cc3c(F)c(F)c(F)c(F)c3F)c2C)c1Br,-4.2%,12.2%,0.8%,8.2µM*,3.66µM*,35.0
Cc1cc(C)c2c(=O)cc(C(=O)Nc3c(C)n(C)n(-c4ccccc4)c3=O)oc2c1,·,·,·,5.5%,-22.2%,·
Cc1[nH]c2ccccc2c1SCc1nnc(SCc2ccccc2)n1C,-19.6%,?,-15.4%,-14.7%,?,-56.7*
C=CCSC1=NC(=O)/C(=C/c2cccs2)S1,2.3%,-1.9%,4.7%,?,?,-100.2*
COC(=O)C1=C(C)N(Cc2ccccc2)C(=O)N[C@H]1c1cccc(C(F)(F)F)c1,3.2%,-13.5%,-14.7%,?,?,-20.5
CCOc1cc(NC(=S)NCC2CCCO2)c(OCC)cc1NC(=O)CC (stereo unspecified),-10.1%,-0.1%,?,8.6%,13.5%,11.6
CCCOc1ccc(F)cc1-c1cc(C(=O)Nc2cc(OC)ccc2OC)[nH]n1,·,-17.3%,?,-20.5%,-10.6%,9.1
O=C(Nc1ccc(Cl)c(Cl)c1)c1ccccc1,?,10.9%,1.4%,?,?,-17.4
COc1ccc(-c2csc(NC(=O)Cc3ccccc3F)n2)c(OC)c1,?,-21.6%,-14.9%,?,?,-60.5*
O=C(/C=C/c1ccc(Br)cc1)c1ccc(NC2=NCCCS2)cc1,?,?,?,9.2µM*,?,-65.0*
CN(C)CCN(Cc1cc2cc3c(cc2[nH]c1=O)OCO3)C(=S)NCc1ccco1,0.7%,7.7%,6.2%,-25.7%,-22.8%,-0.1
CC1(C(=O)NCc2ccccc2Br)CCN1C(=O)Cc1ccc(-c2ccccc2)cc1 (stereo unspecified),·,?,16.4µM*,?,?,-11.2
